Reference: publication PMC12751014, “Non-Catalytic Inhibitors of the p38/MK2 Interface: Repurposing Approved Drugs to Target Neuroinflammation in Alzheimer’s Disease” (Journal of Medicinal Chemistry, 2025)
About 50 (3%) of roughly 1,900 compounds showed an effect of 50% or more. Only a selection was taken, and strong results are over-represented in it overall.

What follows are compounds tested against p38/MK2 protein–protein interaction (VF-p38α / GST-MK2) (Homo sapiens, UniProt Q16539) (assay: primary screen, percent of control activity; higher = less effect of the substance).
Chain of p38/MK2 protein–protein interaction (VF-p38α / GST-MK2) (Q16539 2-360 limits assumed): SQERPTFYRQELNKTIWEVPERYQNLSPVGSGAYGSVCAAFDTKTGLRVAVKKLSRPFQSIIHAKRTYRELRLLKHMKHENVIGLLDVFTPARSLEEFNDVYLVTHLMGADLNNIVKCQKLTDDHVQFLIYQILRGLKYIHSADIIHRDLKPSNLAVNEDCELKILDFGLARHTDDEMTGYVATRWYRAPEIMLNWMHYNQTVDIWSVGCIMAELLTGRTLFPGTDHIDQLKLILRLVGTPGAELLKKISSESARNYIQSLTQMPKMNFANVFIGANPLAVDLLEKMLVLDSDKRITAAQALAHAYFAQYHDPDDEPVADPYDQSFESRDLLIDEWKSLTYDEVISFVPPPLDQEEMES
Parameters: species or system HEK293T cell lysate transfected with VF-p38α and GST-MK2; unclear (methods say 'quintuplet replicates')
Method in brief: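 Lysate of HEK293T cells transfected with Flag-tagged p38α and GST-MK2, complex detected by TR-FRET with anti-Flag-Tb and anti-GST-d2 antibodies. Five replicates per compound. Signal normalised to percent of DMSO control.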

| SMILES | Pct of control |
| --- | --- |
| COC(=O)C1=C(C)NC(C)=C(C(=O)OCCN2CCN(C(c3ccccc3)c3ccccc3)CC2)C1c1cccc([N+](=O)[O-])c1 (stereo not shown) | 121% |
| CC1(C)CCC(C)(C)c2cc(NC(=O)c3ccc(C(=O)O)cc3)ccc21 | 92.2% |
| O=C(NCC1(c2nc(-c3ccccc3)cs2)CCOCC1)c1cccc(-c2noc(C(F)(F)F)n2)c1 | 114% |
| COc1cc(OC)c(OC)cc1C=O | 91.5% |
| Oc1c(Br)cc(Br)c2cccnc12 | 104% |
| COc1ccccc1N1CCN(CCN(C(=O)C2CCCCC2)c2ccccn2)CC1.O=C(O)C=CC(=O)O | 97.5% |
| CN1CCc2cc3c(cc2C1C1OC(=O)c2c1ccc1c2OCO1)OCO3 (single isomer, unassigned; (+)) | 93.7% |
| Cc1ccc(-n2sc(=O)n(Cc3ccc(F)cc3)c2=O)cc1 | 114% |
| CS(=O)(=O)O.CS(=O)(=O)O.Cc1ccc(C(=O)Nc2ccc(CN3CCN(C)CC3)c(C(F)(F)F)c2)cc1C#Cc1cnc2[nH]ncc2c1 | 73.8% |
| Cc1nc(NC(=O)N2CCCC2C(N)=O)sc1-c1ccnc(C(C)(C)C(F)(F)F)c1 (stereo not shown) | 108% |
| COc1ccc(C2C(=O)c3ccccc3C2=O)cc1 | 93.2% |
| NS(=O)(=O)C#Cc1ccccc1 | 97.5% |
| COc1cc2nccc(Oc3ccc(NC(=O)C4(C(=O)Nc5ccc(F)cc5)CC4)cc3)c2cc1OC | 70.5% |
| CS(=O)(=O)c1cccc(CNc2nc(Nc3ccc4c(c3)CCC(=O)N4)ncc2C(F)(F)F)c1 | 34% |
| CC(C)N(CCC(=O)c1ccc2ccccc2c1)Cc1ccccc1.Cl | 26.2% |
| CCCC[N+]1(C)C2CC(OC(=O)C(CO)c3ccccc3)CC1C1OC12.[Br-] (stereo not shown) | 96.8% |
| CCc1ccc(CCOc2ccc(CC3SC(=O)NC3=O)cc2)nc1 (stereo not shown) | 97.3% |
| O=C(O)CCC1CCC(c2cc(F)ccc2F)(S(=O)(=O)c2ccc(Cl)cc2)CC1 (stereo not shown) | 85.6% |
| CC(=CC(=O)Nc1ccccc1C(=O)O)c1ccc2ccccc2c1 | 105% |
| O=C1c2c(O)cccc2C(C2OC(CO)C(O)C(O)C2O)c2cc(CO)cc(O)c21 (stereo not shown) | 92% |
| Cc1cccc(C#Cc2ccccc2)n1 | 29.7% |
| CC(C)(Oc1ccc(CCNC(=O)c2ccc(Cl)cc2)cc1)C(=O)O | 96.7% |
| COc1c(C)c(C(=O)c2ccc(N)c(C(=O)[O-])c2)n2ccccc12.[Na+] | 94% |
| CNS(=O)(=O)Cc1ccc2[nH]cc(CCN(C)C)c2c1.O=C(O)CCC(=O)O | 102% |
| CC(C)(C)CC(C)(C)c1ccc(O)c(Cc2ccc(Cl)cc2Cl)c1 | 88.3% |
| O=C(CCCCCCC(=O)Nc1ccc([C@H]2O[C@@H](CSc3nc(-c4ccccc4)c(-c4ccccc4)o3)C[C@@H](c3ccc(CO)cc3)O2)cc1)NO | 20.4% |

| SMILES | Pct of control |
| --- | --- |
| O=S(=O)(CC1CS1)c1ccc(Oc2ccccc2)cc1 (stereo not shown) | 95% |
| C=CC(=O)Nc1cccc(Sc2nc(Nc3ccc(N4CCN(C)CC4)cc3)ncc2Cl)c1 | 91.7% |
| C=C(c1ccc(C(=O)O)cc1)c1cc2c(cc1C)C(C)(C)CCC2(C)C | 25.7% |
| O=C(/C=C/C=C/c1ccc2c(c1)OCO2)N1CCCCC1 | 82.5% |
| COc1ccc(COc2cc3oc(=O)c4cc(C(C)O)ccc4c3cc2OC)cc1 (stereo not shown) | 78.7% |
| CCOC(=O)c1ccc(N2NC(=O)C(=Cc3ccc([N+](=O)[O-])o3)C2=O)cc1 | 34.2% |
| Cc1cnc(NC(=O)Nc2cc(Br)c(C)cc2OCC2CNCCO2)cn1 (stereo not shown) | 73.3% |
| COc1ccc2nc([S@@+]([O-])Cc3ncc(C)c(OC)c3C)[nH]c2c1 | 89.4% |
| CCOC(=O)c1ccc(C#Cc2ccc3c(c2)C(C)(C)CCS3)nc1 | 106% |
| CC(=Cc1ccc(C(=O)O)cc1)c1ccc2c(c1)C(C)(C)CCC2(C)C | 78.8% |
| Br.CN1C2CC(OC(=O)C(CO)c3ccccc3)CC1C1OC12 (stereo not shown) | 98.3% |
| Cc1cc(NC(=O)c2cccc(NC(=O)C=CCN(C)C)c2)ccc1Nc1nccc(-c2cccnc2)n1 | 80.7% |
| Cc1cc([N+](=O)[O-])ccc1NS(=O)(=O)c1cc(Cl)ccc1Cl | 87.8% |
| COc1ccc(-c2cnc3c(-c4cccc5ncccc45)cnn3c2)cc1 | 23.2% |
| NC(=O)Nc1cc(-c2cccc(F)c2)sc1C(=O)NC1CCCNC1 (stereo not shown) | 74.3% |
| CC(=O)CCCCn1c(=O)c2c(ncn2C)n(C)c1=O | 88.5% |
| CN(c1ncccc1CNc1nc(Nc2ccc3c(c2)CC(=O)N3)ncc1C(F)(F)F)S(C)(=O)=O.Cl | 76.7% |
| COCCOc1ccc2c(c1)ncn2-c1ccc2cccc(N3CCC(N)CC3)c2n1 | 51.7% |
| CN1CCN(c2nc(C3=C(c4c[nH]c5ccccc45)C(=O)NC3=O)c3ccccc3n2)CC1 | 109% |
| COc1ccccc1S(=O)(=O)Nc1ccc2c(c1)CN(C)C(=O)N2 | 117% |
| CN1CCCC1c1cccnc1.O=C(O)C(O)C(O)C(=O)O.O=C(O)C(O)C(O)C(=O)O (stereo not shown) | 91.9% |
| Cl.NC1CC1c1ccccc1 (stereo not shown) | 91.7% |
| CCCNC(C)C(=O)Nc1c(C)csc1C(=O)OC.Cl (stereo not shown) | 99.8% |
| CC1(COc2ccc3c(c2)ncn3-c2ccc3cccc(N4CCC(N)CC4)c3n2)COC1 | 47.3% |
| O=[N+]([O-])c1ccc2c(c1)S(=O)(=O)C=C2 | 58.2% |
| CN(CC(=O)N(Cc1ccc(C2CCCCC2)cc1)c1ccc(C(=O)O)cc1)S(=O)(=O)c1c(F)c(F)c(F)c(F)c1F | 24.1% |
